In PubChem BioAssay (NCATS):
Several values for one entry are separate records, joined by “and”; a condition that tells them apart may be missing. Equal entries are not always repeated. Activity calls are given as the source filed them. Calls follow the shape of the full dose curve. Residues, ends and D or L forms follow the SMILES beside them. *: point of attachment. Cbz = O=C(OCc1ccccc1)*

Assay: qHTS drug screen for cell cycle checkpoint inhibitors in PARPi-resistant BRCA-mutant ovarian cancer cell lines. (AID 1963452)
Conditions: PEO1/OlaR viability, CellTiter-Glo luminescence, 96 h; stronger effect = lower value
In short: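 PEO1, PEO4 and PEO1/OlaR ovarian cancer cells, 600 per well, exposed 96 h at 37C to a dilution series. Viability read by CellTiter-Glo luminescence, normalized to DMSO and empty wells; activity summarized as Z-AUC.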

Row | Structure (SMILES) | Z-AUC
1 | Cc1cc(C(=O)NOCCO)c(Nc2ccc(I)cc2F)n(C)c1=O | -0.774 (inactive)
2 | NC1=N[C@H]2[C@H](CS[C@H]2CCCCC(=O)O)N1 | -0.195 (inactive)
3 | C=CC(=O)N1CCc2ccc(-n3c(=O)ccc4cnc5ccc(-c6cnn(C)c6)cc5c43)cc21 | -0.366 (inactive)
4 | CCOC(=O)C1=C(C)NC(=S)NC1c1cccc(O)c1 (stereo not drawn) | 1.34 (inactive)
5 | CCCCCCCCc1ccc(CCC(N)(CO)CO)cc1 | -0.00924 (inactive)
6 | CC(C)Oc1ccc(C(=O)N[C@H](CNC(=O)CN(C)C)Cc2ccc(-c3cn4cccc([C@H](C)O)c4n3)cc2)cc1Cl | -1.44 (inactive)
7 | COc1cc(C(C)C)c(Oc2cnc(NC(CO)CO)nc2N)cc1I | 0.743 (inactive)

Same assay, conditions: PEO1/OlaR viability, CellTiter-Glo luminescence, 96 h; measured here: PEO1 parental Z-AUC; stronger effect = lower value

Row | Structure (SMILES) | Z-AUC
8 | CC(C)n1cnc2c(NCCc3ccc(O)cc3)nc(-c3csc4ccccc34)nc21 | 0.415
9 | CCc1c(O)cc(O)c(C(=O)c2ccc(OCCN3CCOCC3)c(OC)c2)c1CC(=O)N(CCOC)CCOC | -0.538
10 | Cn1cc(-c2cnn3c(N)c(Br)c([C@H]4CCCNC4)nc23)cn1 | 0.414 and -1.48
11 | Cn1cnc(=N)c2[nH]cnc21 | 0.768
12 | CC(C)C[C@@H](C=O)NC(=O)[C@H](CC(C)C)NC(=O)[C@H](CC(C)C)NC(=O)OCc1ccccc1 (Cbz-Leu-Leu-Leu-aldehyde) | -0.937
13 | c1ccc2c(Oc3nc(Nc4ccc(N5CCOCC5)cc4)c4ncn(C5CCCCC5)c4n3)cccc2c1 | 1.4
14 | CN(C)c1ccc(C(=O)NCCCCCCC(=O)NO)cc1 | -0.12
15 | CN(C)CCN1C(=O)c2cccc3cc(N)cc(c23)C1=O | -0.749
16 | O=[N+]([O-])c1cn2c(n1)OC[C@@H](OCc1ccc(OC(F)(F)F)cc1)C2 | 0.61
17 | CN(C)CC(=O)N1CCC(c2ccc(NC(=O)c3ncc(C#N)[nH]3)c(C3=CCCCC3)c2)CC1 | -0.797
18 | COc1cc(C[C@@H](CO)[C@H](CO)Cc2ccc(O)c(OC)c2)ccc1O | 0.526
19 | c1cc(CN2CCCNCCNCCCNCC2)ccc1CN1CCCNCCNCCCNCC1 | 0.744
20 | Cn1cnc2c(F)c(Nc3ccc(Br)cc3F)c(C(=O)NOCCO)cc21 | -0.742
21 | O=C(CCCCCCC(=O)Nc1cccnc1)NO | 0.211
22 | CC(N[C@H]1CCCC[C@H]1NC(=O)c1ccc(Cl)cc1)c1cccc2ccccc12 (stereo partly drawn) | 0.0458
23 | COc1cccc2c1C(=O)c1c(O)c3c(c(O)c1C2=O)C[C@@](O)(C(=O)CO)C[C@@H]3O[C@H]1C[C@H](N)[C@H](OC2CCCCO2)[C@H](C)O1 (stereo partly drawn) | -0.769 and -1.75

Row | Structure (SMILES) | Z-AUC
24 | c1ccc(CNc2nc(NCc3ccccc3)c3ccccc3n2)cc1 | -0.502
25 | CCOc1cc2c(c(F)c1OCC)C(=N)N(CC(=O)c1cc(N3CCOCC3)c(OC)c(C(C)(C)C)c1)C2 | 0.331
26 | CCCc1nc(C(C)(C)O)c(C(=O)O)n1Cc1ccc(-c2ccccc2-c2nn[nH]n2)cc1 | 0.788
27 | CCOC(=O)[C@@H](N)Cc1ccc(-c2cc(O[C@H](c3ccc(Cl)cc3-n3ccc(C)n3)C(F)(F)F)nc(N)n2)cc1 | -0.62
28 | COC(=O)C1C2CC3c4[nH]c5cc(OC)ccc5c4CCN3CC2CC(OC(=O)c2cc(OC)c(OC)c(OC)c2)C1OC (stereo not drawn) | 0.441
29 | N#Cc1cc(NC(=O)Nc2nnc(-c3ccncc3)s2)ccc1-c1cn[nH]c1 | 0.0346
30 | CC(C)NC[C@@H](C(=O)N1CCN(c2ncnc3c2[C@H](C)C[C@H]3O)CC1)c1ccc(Cl)cc1 | 1.5
31 | FC(F)c1nc2ccccc2n1-c1nc(N2CCOCC2)nc(N2CCOCC2)n1 | -1.07
32 | O=c1c(O)c(-c2ccc(O)c(O)c2)oc2cc(O)ccc12 | -0.105
33 | COc1cccc2c1C(=O)c1c(O)c3c(c(O)c1C2=O)C[C@@](O)(C(=O)CO)C[C@@H]3O[C@H]1C[C@H](N)[C@@H](O)[C@H](C)O1 | -2.06
34 | C[C@H]1[C@@H](OC(=O)CCC(=O)O)O[C@@H]2O[C@@]3(C)CC[C@@H]4[C@H](C)CC[C@@H]1[C@@]24OO3 | -0.815
35 | c1coc(CNc2ncnc3nc[nH]c23)c1 | 0.956
36 | COc1cc(C)c(Sc2cnc(NC(=O)c3ccc(CNC(C)C(C)(C)C)cc3)s2)cc1C(=O)N1CCN(C(C)=O)CC1 (stereo not drawn) | -0.233
37 | C=Cc1c(C)c2cc3nc(cc4[nH]c(cc5nc(cc1[nH]2)C(C)=C5CCC(=O)O)c(CCC(=O)OC)c4C)[C@@]1(C)C3=CC=C(C(=O)OC)[C@H]1C(=O)OC | 1.25
38 | CCOC(=O)C=C[C@H](C[C@@H]1CCNC1=O)NC(=O)[C@@H](CC(=O)[C@@H](NC(=O)c1cc(C)on1)C(C)C)Cc1ccc(F)cc1 | -0.169
